# Test results: PubChem BioAssay
# Activity calls are given as the source filed them.
# What was measured:
# [1] = binders of probe aFSTL3 on microarray, primary screen, stem cell growth factor project, biochemical, small-molecule microarray, fluorescence 635/667 (AID 1064); conditions: higher = more signal;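 note: measures binding of the biotinylated anti-FSTL3 antibody to printed compounds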
# [2] = binders from COS7 lysate, DM2A8 probe, primary screen, torsin A project, cell lysate, small-molecule microarray, fluorescence 635/667 (AID 1065); conditions: higher = more signal, COS7 lysate expressing mutant human TOR1A
# [3] = binders of probe aFGF2 on microarray, primary screen, stem cell growth factor project, biochemical, small-molecule microarray, fluorescence 635/667 (AID 1067); conditions: higher = more signal;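 note: measures binding of biotinylated aFGF2 protein to printed compounds on slides; z-score merges feature fluorescence and signal-to-noise across triplicate slides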
# [4] = binders of probe aFGF10 on microarray, primary screen, stem cell growth factor project, biochemical, small-molecule microarray, fluorescence 635/667 (AID 1071); conditions: higher = more signal;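 note: score merges 667 nm spot intensity and signal to noise from triplicate slides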
# [5] = biological target: Neurogenic locus notch homolog protein 2 (Homo sapiens) (UniProt Q04721); assay: Notch2 binders on small-molecule microarrays, primary screen, biochemical, small-molecule microarray, 635 nm fluorescence, stem cell growth factors (AID 1073); conditions: Notch2 binding, higher = more signal
# [6] = biological target: Pro-neuregulin-1, membrane-bound isoform (Homo sapiens) (UniProt Q02297); assay: NRG1 binders on small-molecule microarrays, primary screen, psychiatric disease protein project, biochemical, small-molecule microarray, fluorescence 635/667 (AID 1075); conditions: NRG1 binding, 635 nm fluorescence, higher = more signal;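 note: score combines 667 nm spot fluorescence with signal to noise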
# [7] = test system: Neuregulin-1 EGF-like domain; assay: binders of neuregulin-1 EGF-like domain, primary screen, biochemical, small-molecule microarray, 635 nm fluorescence (AID 1081); conditions: small-molecule microarray binding, higher = more signal;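 note: binding of the protein to compounds printed on small-molecule microarray slides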
# [8] = FRG1 promoter luciferase signal modulators, primary screen, FRG1 inhibition for FSHD, cell-based, C2C12 myotubes, firefly/Renilla luciferase, luminescence (AID 1084); conditions: higher = more signal, called active from +8 up or from −8 down
# [9] = binders of probe aFST on microarray, primary screen, stem cell growth factor project, biochemical, small-molecule microarray, fluorescence 635/667 (AID 1086); conditions: higher = more signal;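 note: score merges 667 nm fluorescence with signal-to-noise of each printed compound spot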
# [10] = binders of probe aHhip on microarray, primary screen, stem cell growth factor project, biochemical, small-molecule microarray, fluorescence 635/667 (AID 1087); conditions: higher = more signal;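 note: score merges spot fluorescence at 667nm with spot signal to noise ratio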
# [11] = test system: PRMT1 (protein arginine N-methyltransferase 1); assay: PRMT1 binders on small-molecule microarrays, primary screen, biochemical, small-molecule microarray, 635 nm fluorescence (AID 1088); conditions: small-molecule microarray binding, higher = more signal;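 note: binding of Prmt1 protein to compounds spotted on small-molecule microarray slides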
# [12] = yeast growth modulation, basal conditions, primary screen, YJM789 clinical isolate, OD600, 24 h (AID 1089);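 note: growth of clinical yeast isolate S. cerevisiae YJM 789 seeded 1000 cells per well; test concentration not given here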; conditions: S. cerevisiae YJM789 growth, higher = more signal, called active from +8 up or from −8 down
# [13] = fission yeast growth modulation, primary screen, strain 972, OD600, 24 h, no modulator (AID 1090);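 note: basal condition with compound alone and no growth modifier present; test concentration not given here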; conditions: S. pombe 972 growth, higher = more signal, called active from +8 up or from −8 down
# [14] = S. cerevisiae growth modulation with rapamycin, primary screen, strain BY4716, OD600, 96 h (AID 1091); conditions: higher = more signal, called active from +8 up or from −8 down; note: test concentration not given here
# [15] = biological target: Torsin-1A-interacting protein 2 (Homo sapiens) (UniProt Q8NFQ8); assay: LULL1 binders on small-molecule microarray, primary screen, cell lysate, human LULL1 lysate, 635/667 nm fluorescence (AID 1092); conditions: hLULL1 lysate binding, 635 nm fluorescence, higher = more signal;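 note: probe is lysate of COS7 cells overexpressing human LULL1; score merges per-feature 667 nm fluorescence with signal-to-noise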
# [16] = E. coli growth modulation, two-sided OD650, primary screen, E. coli filamentation project, strain DRC41, 24 h (AID 1093); conditions: OD650, 24 h, higher = more signal, called active from +8 up or from −8 down;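 note: MC1000 strain lacking acrAB efflux and sulA so SOS filamentation is blocked; test concentration not given here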
# [17] = small-molecule microarray binders of probe aLefty2, primary screen, biochemical, biotinylated probe, 635/667 nm fluorescence (AID 1094); conditions: higher = more signal;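 note: score merges spot fluorescence near 667 nm with spot signal-to-noise ratio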
# [18] = test system: Noggin (protein binding on small-molecule microarray); assay: Noggin binders on small-molecule microarray, primary screen, biochemical, 635/667 nm fluorescence (AID 1095); conditions: 635 nm fluorescence, higher = more signal;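 note: score merges 667 nm feature fluorescence with signal to noise over triplicate slides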
# [19] = biological target: Neurogenic locus notch homolog protein 3 (Homo sapiens) (UniProt Q9UM47); assay: NOTCH3 binders on small-molecule microarray, primary screen, biochemical, 635/667 nm fluorescence (AID 1096); conditions: NOTCH3 binding, 635 nm fluorescence, higher = more signal
# [20] = small-molecule microarray binders of probe aEGFR, primary screen, biochemical, biotinylated probe, 635/667 nm fluorescence (AID 1097); conditions: higher = more signal;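 note: probe is a biotinylated anti-EGFR antibody binding compounds printed on slides; score combines fluorescence near 667 nm and signal to noise of each spot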
# Torsin-1A-interacting protein 2 (Homo sapiens), sequence (Q8NFQ8 whole entry, looked up): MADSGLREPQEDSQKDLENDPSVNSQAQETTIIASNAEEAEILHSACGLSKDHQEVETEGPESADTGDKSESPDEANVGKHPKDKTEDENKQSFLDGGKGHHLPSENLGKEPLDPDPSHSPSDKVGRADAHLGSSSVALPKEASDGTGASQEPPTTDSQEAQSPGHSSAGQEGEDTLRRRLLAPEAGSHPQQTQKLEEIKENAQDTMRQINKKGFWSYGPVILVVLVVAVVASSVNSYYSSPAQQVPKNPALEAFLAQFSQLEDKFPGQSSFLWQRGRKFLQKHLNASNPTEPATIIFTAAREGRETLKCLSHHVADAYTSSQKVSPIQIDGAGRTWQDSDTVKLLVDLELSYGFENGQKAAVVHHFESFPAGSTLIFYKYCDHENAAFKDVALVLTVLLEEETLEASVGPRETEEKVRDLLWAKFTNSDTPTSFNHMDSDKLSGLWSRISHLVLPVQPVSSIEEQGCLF
# Pro-neuregulin-1, membrane-bound isoform (Homo sapiens), sequence (Q02297 whole entry, looked up, the tested form may be a part, canonical isoform): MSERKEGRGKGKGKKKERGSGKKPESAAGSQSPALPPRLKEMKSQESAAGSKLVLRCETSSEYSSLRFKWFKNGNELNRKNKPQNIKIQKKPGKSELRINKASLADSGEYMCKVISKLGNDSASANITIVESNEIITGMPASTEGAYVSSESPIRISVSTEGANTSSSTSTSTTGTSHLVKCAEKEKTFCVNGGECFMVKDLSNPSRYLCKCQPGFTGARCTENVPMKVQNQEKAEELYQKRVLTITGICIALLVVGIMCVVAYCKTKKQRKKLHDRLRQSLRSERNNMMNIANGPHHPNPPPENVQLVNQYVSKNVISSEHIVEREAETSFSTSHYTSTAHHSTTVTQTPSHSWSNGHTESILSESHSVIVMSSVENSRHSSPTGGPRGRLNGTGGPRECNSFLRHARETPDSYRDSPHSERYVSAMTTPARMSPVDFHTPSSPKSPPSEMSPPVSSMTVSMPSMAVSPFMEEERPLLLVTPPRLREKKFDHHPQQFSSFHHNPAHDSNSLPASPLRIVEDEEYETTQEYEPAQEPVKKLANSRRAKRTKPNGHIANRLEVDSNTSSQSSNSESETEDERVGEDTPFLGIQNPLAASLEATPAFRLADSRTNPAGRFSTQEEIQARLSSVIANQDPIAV
# Neurogenic locus notch homolog protein 2 (Homo sapiens), sequence (Q04721 whole entry, looked up, canonical isoform): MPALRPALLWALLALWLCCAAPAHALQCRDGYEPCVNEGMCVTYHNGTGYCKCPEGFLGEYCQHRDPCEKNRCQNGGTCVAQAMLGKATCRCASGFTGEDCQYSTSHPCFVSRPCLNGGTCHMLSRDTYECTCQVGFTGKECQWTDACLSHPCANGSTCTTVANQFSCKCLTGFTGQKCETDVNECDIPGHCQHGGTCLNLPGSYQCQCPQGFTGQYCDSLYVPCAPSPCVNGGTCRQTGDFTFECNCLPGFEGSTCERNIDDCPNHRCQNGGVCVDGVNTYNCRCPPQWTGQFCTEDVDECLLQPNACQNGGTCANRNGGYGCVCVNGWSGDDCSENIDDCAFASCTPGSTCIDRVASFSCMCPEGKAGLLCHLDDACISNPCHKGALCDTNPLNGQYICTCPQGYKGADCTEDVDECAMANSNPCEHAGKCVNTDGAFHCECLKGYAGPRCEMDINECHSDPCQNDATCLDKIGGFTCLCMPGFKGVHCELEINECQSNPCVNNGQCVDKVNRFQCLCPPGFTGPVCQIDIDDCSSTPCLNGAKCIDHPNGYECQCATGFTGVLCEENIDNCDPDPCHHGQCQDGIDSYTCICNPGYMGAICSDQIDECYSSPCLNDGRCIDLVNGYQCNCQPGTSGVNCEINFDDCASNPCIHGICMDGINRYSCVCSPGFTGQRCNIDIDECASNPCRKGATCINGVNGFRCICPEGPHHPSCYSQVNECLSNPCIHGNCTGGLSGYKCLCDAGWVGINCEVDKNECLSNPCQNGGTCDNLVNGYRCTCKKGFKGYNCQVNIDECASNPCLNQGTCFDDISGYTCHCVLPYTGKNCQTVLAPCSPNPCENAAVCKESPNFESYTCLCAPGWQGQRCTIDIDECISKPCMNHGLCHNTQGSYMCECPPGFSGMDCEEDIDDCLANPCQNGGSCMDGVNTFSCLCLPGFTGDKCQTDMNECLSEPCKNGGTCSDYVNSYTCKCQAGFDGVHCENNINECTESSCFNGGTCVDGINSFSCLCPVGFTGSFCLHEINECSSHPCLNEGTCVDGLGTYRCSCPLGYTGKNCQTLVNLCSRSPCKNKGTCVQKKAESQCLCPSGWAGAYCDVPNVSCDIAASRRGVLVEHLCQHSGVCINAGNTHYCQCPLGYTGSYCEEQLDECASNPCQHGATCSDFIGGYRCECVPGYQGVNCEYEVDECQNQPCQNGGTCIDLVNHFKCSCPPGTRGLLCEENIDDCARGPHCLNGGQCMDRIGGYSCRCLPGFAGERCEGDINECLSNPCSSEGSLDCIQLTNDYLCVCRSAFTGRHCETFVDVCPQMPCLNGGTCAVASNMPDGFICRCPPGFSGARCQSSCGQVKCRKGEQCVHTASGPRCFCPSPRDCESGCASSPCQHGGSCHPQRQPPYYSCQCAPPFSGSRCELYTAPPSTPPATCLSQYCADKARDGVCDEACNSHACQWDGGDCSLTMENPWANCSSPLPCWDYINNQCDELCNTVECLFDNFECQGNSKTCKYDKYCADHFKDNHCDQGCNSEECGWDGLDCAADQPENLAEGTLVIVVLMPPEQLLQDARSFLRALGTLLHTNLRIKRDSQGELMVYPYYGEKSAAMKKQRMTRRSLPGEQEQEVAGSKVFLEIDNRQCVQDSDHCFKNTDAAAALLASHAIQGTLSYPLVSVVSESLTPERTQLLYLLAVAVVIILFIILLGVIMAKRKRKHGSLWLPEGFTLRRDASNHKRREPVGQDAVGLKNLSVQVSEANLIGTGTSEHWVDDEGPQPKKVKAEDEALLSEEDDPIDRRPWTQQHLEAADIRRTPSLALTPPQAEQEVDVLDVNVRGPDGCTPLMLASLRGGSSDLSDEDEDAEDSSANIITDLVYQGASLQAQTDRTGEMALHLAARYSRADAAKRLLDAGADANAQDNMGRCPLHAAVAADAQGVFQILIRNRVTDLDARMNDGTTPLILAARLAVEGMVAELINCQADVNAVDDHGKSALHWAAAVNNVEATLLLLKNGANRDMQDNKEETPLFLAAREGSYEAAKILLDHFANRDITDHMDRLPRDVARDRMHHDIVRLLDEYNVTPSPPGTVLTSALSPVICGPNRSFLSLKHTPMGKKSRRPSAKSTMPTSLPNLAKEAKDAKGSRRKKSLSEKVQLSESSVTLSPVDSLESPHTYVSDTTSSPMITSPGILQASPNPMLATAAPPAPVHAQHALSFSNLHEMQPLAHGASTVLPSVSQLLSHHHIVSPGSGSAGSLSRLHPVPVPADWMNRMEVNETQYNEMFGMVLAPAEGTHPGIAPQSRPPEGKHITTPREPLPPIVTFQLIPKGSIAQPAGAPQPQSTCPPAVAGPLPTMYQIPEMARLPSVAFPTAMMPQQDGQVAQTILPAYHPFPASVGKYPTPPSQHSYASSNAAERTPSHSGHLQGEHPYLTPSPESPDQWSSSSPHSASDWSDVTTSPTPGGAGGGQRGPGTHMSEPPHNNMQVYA
SMILES,composite z-score [1],composite z-score [2],composite z-score [3],composite z-score [4],composite z-score [5],composite z-score [6],composite z-score [7],z-score [8],composite z-score [9],composite z-score [10],composite z-score [11],z-score [12],z-score [13],z-score [14],composite z-score [15],z-score [16],composite z-score [17],composite z-score [18],composite z-score [19],composite z-score [20]
Cc1ccc(N2C(=O)c3ccccc3[C@](C)(C(=O)NCC(F)(F)F)[C@@H]2c2ccc(CO)cc2)nc1,1.36,-0.769,-0.128,-1.14,-1.22,1.64,0.0042,0.0677 (inactive),-0.413,-0.0423,-0.973,-0.625 (inactive),-0.972 (inactive),-0.286 (inactive),-0.916,1.1 (inactive),-0.0741,-1.81,-2.16,-0.352
C=CCC(OC(C)=O)[C@@H]1[C@@H](N(Cc2ccc(-c3cccc(C(F)(F)F)c3)o2)C(=O)c2ccc(-c3ccccc3)cc2)c2cc(OCCCO)ccc2N1C(=O)Cc1ccc(OC)cc1 (stereo not given in full),0.365,-0.338,-0.1,-0.394,-0.654,-0.61,-0.663,-0.981 (inactive),0.258,-0.0324,-0.305,-0.933 (inactive),-1.88 (inactive),-0.82 (inactive),-0.0364,1.84 (inactive),0.0236,-0.475,-1.16,-0.191
CC(C)(C)OC(=O)CC[C@@]1(C(=O)NCc2ccccc2)N=C(c2ccc(OCCCO)cc2)O[C@@H]1c1ccccc1CN=[N+]=[N-],0.492,1.41,0.015,1.18,1.49,1.16,1.15,0.59 (inactive),1.19,-0.148,1.53,-0.0222 (inactive),-0.0704 (inactive),-0.13 (inactive),2.3,2.64 (inactive),0.387,0.958,1.14,0.236
COc1ccc([Si](C)(C)[C@@H]2[C@@H](CC(=O)N3CCC[C@H]3CO)O[C@]3(C(=O)N(Cc4ccc(I)cc4)c4ccccc43)[C@H]2C)cc1,0.035,0.356,-0.142,0.254,0.806,0.805,1.22,-1.71 (inactive),0.357,0.281,1.56,-1.41 (inactive),-0.398 (inactive),-0.309 (inactive),1.53,2.22 (inactive),0.0662,0.982,1.13,0.0152
C=C(CCCC)/C(=C/C[C@H](OC(=O)c1ccncc1)c1ccc(CO)o1)c1cnc2ccccc2c1,-0.408,0.536,-0.0332,0.941,1.41,-0.185,1.04,-0.587 (inactive),0.761,0.265,1.56,3.23 (inactive),-1.99 (inactive),-0.516 (inactive),1.89,0.74 (inactive),-0.0102,1.19,1.09,0.0221
CN(C)CCCC[C@@H]1NC(=O)[C@@H]2C[C@H](C(=O)NCCCCCNC(=O)CS)[C@H](c3cccc(OCCO)c3)N2C1=O,0.32,0.532,-0.101,0.141,0.393,0.267,1.2,0.37 (inactive),0.19,0.259,1.07,-2.64 (inactive),-1.81 (inactive),-2.15 (inactive),0.127,2.1 (inactive),0.0494,1.62,0.162,0.186
COC(=O)C1=CC(CCCO)=CC(C2CC2)N(Cc2cc3c(cc2Br)OCO3)C=C1C(=O)OC (stereo not given),1.74,2.08,-0.0656,-0.435,0.728,2.22,1.3,-0.0234 (inactive),0.796,-0.0645,1.54,-1.04 (inactive),-2.22 (inactive),-1.23 (inactive),3,-0.741 (inactive),0.392,-0.705,0.647,0.0821
COCCCNC(=O)[C@@]1(Cc2ccccc2CN=[N+]=[N-])COC(c2ccc(OCCCO)cc2)=N1,1.14,1.3,0.302,1.07,1.28,1.84,1.28,-2.53 (inactive),0.934,-0.277,1.54,1.14 (inactive),-2.56 (inactive),0.0898 (inactive),3.17,2.36 (inactive),0.374,-0.434,0.964,0.294
COC(=O)C(CC#Cc1ccc2c(c1)[C@]1(C(=O)N2)[C@H](c2ccccc2OCCO)N2[C@H](c3ccccc3)[C@H](c3ccccc3)OC(=O)[C@H]2[C@@H]1C(=O)N1CCCCCCC1)C(=O)OC,4,2.62,0.984,1.28,1.54,2.17,0.982,0.62 (inactive),3.71,2.52,1.53,0.349 (inactive),0.958 (inactive),1.06 (inactive),4.89,1.83 (inactive),1.93,2.02,1.09,1.44
CC(C)(C)OC(=O)CC[C@@]12N=C(c3ccc(OCCCO)cc3)O[C@@H]1c1ccccc1CN(Cc1ccccc1)C2=O,0.265,0.141,-0.0118,0.294,0.549,0.391,1.14,-4.73 (inactive),0.419,-0.069,1.56,1.44 (inactive),-3.05 (inactive),6.17 (inactive),2.49,1.36 (inactive),-0.0664,1.62,0.981,-0.103
